Measured values as given in paper PMC7862700, “An all-to-all approach to the identification of sequence-specific readers for epigenetic DNA modifications on cytosine”.

Tests used:
Assay in all cases: DAPPL (digital affinity profiling via proximity ligation, sequencing); 10 mM Tris-HCl pH 7.5, 50 mM NaCl, 1 mM DTT, 4% glycerol, room temperature, 30 min; GST-TFs on glutathione beads, 16-mer random dsDNA library, 0.1% formaldehyde crosslink after washing; high values mean tight binding
FLI1 = target: T1, FLI1 (Homo sapiens, UniProt Q01543 1-452); settings: protein: recombinant; tags: N-terminal GST; dsDNA, one strand shown
T1 sequence: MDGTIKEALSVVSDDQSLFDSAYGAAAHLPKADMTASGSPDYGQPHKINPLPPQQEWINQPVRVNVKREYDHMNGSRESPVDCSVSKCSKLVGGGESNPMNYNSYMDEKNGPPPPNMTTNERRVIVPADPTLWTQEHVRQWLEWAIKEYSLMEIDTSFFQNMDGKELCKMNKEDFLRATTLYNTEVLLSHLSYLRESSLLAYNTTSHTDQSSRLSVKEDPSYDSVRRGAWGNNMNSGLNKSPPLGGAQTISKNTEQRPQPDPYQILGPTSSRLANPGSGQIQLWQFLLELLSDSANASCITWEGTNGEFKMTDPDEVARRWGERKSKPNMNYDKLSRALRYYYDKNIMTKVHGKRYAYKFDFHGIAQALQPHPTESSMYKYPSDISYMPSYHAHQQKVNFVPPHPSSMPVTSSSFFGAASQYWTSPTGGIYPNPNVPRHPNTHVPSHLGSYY
Summary of the method: (§1)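 Human transcription factors were made in yeast as GST fusions, captured on glutathione beads and barcoded with DNA. With a tag-only sample included, the pool was incubated with 200 nmole of a random double-stranded 16-mer DNA library in Tris/NaCl/DTT/glycerol buffer at room temperature for 30 min, then crosslinked with 0.1% formaldehyde after washing, ligated by proximity, amplified and sequenced. For binding signal, each hexamer's read frequency for a factor is divided by its frequency for the tag-only sample.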

ELK1 = target: T2, ELK1 (Homo sapiens, UniProt P19419 1-428); settings: protein: recombinant; tags: N-terminal GST; dsDNA, one strand shown
T2 sequence: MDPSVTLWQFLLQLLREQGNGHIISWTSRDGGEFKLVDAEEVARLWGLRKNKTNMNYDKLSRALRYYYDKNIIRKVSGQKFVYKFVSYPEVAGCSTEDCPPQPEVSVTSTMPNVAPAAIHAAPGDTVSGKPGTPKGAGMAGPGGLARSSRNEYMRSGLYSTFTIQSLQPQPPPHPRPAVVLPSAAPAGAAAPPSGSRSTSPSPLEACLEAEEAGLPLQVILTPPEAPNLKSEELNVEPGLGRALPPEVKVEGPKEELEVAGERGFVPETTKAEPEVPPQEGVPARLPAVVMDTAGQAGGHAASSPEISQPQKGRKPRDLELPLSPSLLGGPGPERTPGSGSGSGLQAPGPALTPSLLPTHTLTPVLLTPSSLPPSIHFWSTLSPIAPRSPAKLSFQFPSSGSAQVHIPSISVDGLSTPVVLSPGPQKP
Summary of the method: as §1

GABPA = target: T3, GABPA (Homo sapiens, UniProt Q06546 1-454); settings: protein: recombinant; tags: N-terminal GST; dsDNA, one strand shown
T3 sequence: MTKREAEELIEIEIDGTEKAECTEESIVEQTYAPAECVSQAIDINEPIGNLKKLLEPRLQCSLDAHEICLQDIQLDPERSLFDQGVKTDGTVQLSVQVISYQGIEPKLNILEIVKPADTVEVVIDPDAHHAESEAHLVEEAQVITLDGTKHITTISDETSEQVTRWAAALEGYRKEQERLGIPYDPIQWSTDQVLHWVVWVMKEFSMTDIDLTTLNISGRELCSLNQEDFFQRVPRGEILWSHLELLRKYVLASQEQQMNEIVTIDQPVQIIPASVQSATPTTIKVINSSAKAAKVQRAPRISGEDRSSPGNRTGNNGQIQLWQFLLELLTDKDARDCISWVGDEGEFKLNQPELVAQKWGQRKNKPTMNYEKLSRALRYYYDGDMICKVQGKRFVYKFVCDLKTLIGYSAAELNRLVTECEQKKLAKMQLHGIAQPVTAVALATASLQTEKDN
Summary of the method: as §1

ERG = target: T4, ERG (Homo sapiens, UniProt P11308 1-479); settings: protein: recombinant; tags: N-terminal GST; dsDNA, one strand shown
T4 sequence: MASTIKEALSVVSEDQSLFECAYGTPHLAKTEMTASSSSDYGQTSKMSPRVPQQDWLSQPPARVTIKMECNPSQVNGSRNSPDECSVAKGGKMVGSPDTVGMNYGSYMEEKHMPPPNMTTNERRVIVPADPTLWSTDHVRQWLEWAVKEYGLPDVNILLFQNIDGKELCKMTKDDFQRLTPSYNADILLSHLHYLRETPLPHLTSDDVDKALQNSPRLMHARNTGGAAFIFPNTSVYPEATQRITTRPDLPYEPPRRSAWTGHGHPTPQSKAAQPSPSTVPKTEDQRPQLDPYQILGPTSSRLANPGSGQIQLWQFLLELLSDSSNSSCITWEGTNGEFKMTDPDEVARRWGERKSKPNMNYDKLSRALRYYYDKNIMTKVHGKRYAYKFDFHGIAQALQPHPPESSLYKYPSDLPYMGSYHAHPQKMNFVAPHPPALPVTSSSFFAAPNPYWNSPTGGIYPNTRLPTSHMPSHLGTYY
Summary of the method: as §1

ELF1 = ELF1 (Homo sapiens, UniProt P32519 1-619); settings: protein: recombinant; tags: N-terminal GST; dsDNA, one strand shown
Chain of ELF1 (P32519 whole entry): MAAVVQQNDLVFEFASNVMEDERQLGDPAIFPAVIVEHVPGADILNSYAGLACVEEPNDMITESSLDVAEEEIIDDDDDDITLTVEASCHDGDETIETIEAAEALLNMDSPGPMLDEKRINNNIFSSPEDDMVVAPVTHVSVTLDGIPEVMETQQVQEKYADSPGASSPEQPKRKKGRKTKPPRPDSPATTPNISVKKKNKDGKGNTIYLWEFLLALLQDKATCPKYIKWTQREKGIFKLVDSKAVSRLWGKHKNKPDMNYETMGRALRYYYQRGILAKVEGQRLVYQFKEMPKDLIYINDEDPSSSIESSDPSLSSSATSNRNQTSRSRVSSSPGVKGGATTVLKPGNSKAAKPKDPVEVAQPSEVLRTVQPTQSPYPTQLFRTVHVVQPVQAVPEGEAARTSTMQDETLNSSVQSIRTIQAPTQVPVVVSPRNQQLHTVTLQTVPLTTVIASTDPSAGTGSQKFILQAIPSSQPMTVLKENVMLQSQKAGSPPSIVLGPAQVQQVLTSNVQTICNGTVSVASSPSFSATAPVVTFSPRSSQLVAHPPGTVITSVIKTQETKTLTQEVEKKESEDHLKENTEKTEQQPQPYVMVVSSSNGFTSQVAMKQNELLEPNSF
Summary of the method: as §1

EHF = target: T5, EHF (Homo sapiens, UniProt Q9NZC4 1-300); settings: protein: recombinant; tags: N-terminal GST; dsDNA, one strand shown
T5 sequence: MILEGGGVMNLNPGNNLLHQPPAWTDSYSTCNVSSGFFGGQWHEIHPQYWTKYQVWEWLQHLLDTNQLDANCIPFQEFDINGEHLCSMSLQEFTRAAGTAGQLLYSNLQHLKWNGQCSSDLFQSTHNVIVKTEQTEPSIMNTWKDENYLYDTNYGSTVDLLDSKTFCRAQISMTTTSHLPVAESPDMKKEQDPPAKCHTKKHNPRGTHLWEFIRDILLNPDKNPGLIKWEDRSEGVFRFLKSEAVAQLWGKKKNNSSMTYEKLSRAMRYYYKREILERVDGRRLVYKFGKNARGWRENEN
Summary of the method: as §1

SPI1 = SPI1 (Homo sapiens, UniProt P17947 1-270); settings: protein: recombinant; tags: N-terminal GST; dsDNA, one strand shown
Summary of the method: as §1

SPIB = SPIB (Homo sapiens, UniProt Q01892 1-262); settings: protein: recombinant; tags: N-terminal GST; dsDNA, one strand shown
Chain of SPIB (Q01892 whole entry): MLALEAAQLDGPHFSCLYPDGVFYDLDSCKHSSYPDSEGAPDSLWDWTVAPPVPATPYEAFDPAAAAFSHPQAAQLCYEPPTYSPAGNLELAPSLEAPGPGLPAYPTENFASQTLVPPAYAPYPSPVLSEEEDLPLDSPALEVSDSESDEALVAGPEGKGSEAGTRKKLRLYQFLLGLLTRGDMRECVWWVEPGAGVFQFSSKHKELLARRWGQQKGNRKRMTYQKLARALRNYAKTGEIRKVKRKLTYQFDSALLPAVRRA
Summary of the method: as §1

ELK3 = target: T6, ELK3 (Homo sapiens, UniProt P41970 1-407); settings: protein: recombinant; tags: N-terminal GST; dsDNA, one strand shown
T6 sequence: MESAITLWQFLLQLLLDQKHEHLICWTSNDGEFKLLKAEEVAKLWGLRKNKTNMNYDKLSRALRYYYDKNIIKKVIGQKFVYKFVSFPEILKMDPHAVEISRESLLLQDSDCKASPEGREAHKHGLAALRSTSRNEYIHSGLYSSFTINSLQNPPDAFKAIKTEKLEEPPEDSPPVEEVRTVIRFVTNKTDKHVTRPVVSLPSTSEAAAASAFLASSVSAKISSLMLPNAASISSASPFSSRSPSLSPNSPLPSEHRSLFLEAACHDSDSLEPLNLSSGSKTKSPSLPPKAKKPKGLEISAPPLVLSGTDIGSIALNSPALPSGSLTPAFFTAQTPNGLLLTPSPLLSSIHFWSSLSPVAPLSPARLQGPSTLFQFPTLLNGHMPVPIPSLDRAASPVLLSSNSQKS
Summary of the method: as §1

FEV = target: T7, FEV (Homo sapiens, UniProt Q99581 1-238); settings: protein: recombinant; tags: N-terminal GST; dsDNA, one strand shown
T7 sequence: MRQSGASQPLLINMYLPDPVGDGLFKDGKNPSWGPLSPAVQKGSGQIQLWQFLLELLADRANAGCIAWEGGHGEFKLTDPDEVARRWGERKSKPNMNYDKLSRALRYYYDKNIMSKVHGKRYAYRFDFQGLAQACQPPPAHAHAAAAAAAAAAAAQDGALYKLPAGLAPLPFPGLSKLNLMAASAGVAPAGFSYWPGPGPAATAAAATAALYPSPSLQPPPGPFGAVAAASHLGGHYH
Summary of the method: as §1

ETV5 = ETV5 (Homo sapiens, UniProt P41161 1-510); settings: protein: recombinant; tags: N-terminal GST; dsDNA, one strand shown
Chain of ETV5 (P41161 whole entry): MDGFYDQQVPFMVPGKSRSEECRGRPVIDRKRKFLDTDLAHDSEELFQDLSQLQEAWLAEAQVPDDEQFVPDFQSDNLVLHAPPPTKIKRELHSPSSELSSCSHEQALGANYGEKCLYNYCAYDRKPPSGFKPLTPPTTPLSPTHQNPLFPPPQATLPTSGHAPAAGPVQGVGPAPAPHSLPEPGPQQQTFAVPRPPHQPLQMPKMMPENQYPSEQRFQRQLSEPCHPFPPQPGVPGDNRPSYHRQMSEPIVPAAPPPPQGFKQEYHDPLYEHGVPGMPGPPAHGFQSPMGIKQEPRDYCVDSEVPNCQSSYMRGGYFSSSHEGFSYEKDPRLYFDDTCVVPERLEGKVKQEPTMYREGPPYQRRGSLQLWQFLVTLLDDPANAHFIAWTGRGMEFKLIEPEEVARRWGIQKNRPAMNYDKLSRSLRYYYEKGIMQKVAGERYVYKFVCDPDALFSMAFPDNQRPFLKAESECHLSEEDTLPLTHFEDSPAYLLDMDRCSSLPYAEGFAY
Summary of the method: as §1

HSF1 = HSF1 (Homo sapiens, UniProt Q00613 1-529); settings: protein: recombinant; tags: N-terminal GST; chain copies: 3; dsDNA, one strand shown
Chain of HSF1 (Q00613 whole entry): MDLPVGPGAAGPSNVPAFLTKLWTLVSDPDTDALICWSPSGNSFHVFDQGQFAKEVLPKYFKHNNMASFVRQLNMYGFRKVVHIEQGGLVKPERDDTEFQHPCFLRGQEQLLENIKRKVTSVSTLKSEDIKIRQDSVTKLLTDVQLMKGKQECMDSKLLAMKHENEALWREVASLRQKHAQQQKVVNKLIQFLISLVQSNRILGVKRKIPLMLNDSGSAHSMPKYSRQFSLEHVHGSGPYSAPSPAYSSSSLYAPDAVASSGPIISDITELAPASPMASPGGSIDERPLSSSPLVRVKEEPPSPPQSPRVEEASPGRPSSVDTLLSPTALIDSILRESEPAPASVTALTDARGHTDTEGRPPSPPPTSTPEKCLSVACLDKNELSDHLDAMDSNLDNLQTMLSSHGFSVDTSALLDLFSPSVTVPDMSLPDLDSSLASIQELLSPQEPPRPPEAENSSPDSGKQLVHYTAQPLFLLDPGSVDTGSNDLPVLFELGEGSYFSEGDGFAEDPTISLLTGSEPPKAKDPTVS
Summary of the method: as §1

SPIC = target: T8, SPIC (Homo sapiens, UniProt Q8N5J4 1-248); settings: protein: recombinant; tags: N-terminal GST; dsDNA, one strand shown
T8 sequence: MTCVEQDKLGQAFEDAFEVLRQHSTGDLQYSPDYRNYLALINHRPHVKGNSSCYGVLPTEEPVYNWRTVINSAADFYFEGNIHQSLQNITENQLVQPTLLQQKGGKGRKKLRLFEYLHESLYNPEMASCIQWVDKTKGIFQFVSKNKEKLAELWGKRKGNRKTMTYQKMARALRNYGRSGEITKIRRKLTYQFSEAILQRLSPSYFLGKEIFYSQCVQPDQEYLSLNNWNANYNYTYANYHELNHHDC
Summary of the method: as §1

ELF4 = ELF4 (Homo sapiens, UniProt Q99607 1-663); settings: protein: recombinant; tags: N-terminal GST; dsDNA, one strand shown
Chain of ELF4 (Q99607 whole entry): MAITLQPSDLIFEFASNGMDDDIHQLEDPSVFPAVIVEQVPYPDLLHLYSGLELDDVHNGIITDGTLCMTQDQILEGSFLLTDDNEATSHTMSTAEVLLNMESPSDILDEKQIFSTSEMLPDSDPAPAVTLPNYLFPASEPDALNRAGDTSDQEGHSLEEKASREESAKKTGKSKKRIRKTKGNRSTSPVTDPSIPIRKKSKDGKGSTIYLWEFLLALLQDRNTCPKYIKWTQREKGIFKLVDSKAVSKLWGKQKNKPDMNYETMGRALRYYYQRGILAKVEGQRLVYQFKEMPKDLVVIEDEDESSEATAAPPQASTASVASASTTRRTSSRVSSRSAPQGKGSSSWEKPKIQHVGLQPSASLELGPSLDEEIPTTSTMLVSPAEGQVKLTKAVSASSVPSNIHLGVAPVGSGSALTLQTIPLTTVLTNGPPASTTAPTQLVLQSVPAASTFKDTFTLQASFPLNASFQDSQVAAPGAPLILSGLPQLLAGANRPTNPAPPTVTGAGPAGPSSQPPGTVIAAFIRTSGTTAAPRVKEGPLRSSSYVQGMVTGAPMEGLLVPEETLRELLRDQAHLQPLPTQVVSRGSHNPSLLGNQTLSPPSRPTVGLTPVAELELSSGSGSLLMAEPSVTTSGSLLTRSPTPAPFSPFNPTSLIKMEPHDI
Summary of the method: as §1

ELK4 = target: T9, ELK4 (Homo sapiens, UniProt P28324-2 1-405); settings: protein: recombinant; tags: N-terminal GST; dsDNA, one strand shown
T9 sequence: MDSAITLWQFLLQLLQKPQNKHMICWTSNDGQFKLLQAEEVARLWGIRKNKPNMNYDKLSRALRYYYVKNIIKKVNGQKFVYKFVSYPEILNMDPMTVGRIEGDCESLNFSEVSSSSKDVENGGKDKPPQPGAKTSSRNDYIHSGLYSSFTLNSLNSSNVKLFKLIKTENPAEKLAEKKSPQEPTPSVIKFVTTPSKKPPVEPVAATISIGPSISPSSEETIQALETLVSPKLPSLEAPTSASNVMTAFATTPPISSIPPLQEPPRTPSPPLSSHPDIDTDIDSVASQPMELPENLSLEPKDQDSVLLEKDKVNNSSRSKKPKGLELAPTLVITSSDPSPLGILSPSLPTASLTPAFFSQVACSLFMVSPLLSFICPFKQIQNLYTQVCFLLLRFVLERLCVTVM
Summary of the method: as §1

ETV2 = target: T10, ETV2 (Homo sapiens, UniProt O00321 1-342); settings: protein: recombinant; tags: N-terminal GST; dsDNA, one strand shown
T10 sequence: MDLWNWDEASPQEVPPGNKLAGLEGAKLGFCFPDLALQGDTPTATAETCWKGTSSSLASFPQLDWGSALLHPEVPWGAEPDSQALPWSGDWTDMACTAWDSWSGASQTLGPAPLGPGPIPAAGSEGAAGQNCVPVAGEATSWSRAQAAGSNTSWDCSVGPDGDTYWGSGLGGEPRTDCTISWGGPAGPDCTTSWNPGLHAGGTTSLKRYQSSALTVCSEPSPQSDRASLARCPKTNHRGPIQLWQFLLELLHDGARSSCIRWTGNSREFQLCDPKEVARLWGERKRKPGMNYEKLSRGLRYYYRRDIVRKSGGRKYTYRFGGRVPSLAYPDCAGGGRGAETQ
Summary of the method: as §1

ELF3 = target: T11, ELF3 (Homo sapiens, UniProt P78545 1-371); settings: protein: recombinant; tags: N-terminal GST; dsDNA, one strand shown
T11 sequence: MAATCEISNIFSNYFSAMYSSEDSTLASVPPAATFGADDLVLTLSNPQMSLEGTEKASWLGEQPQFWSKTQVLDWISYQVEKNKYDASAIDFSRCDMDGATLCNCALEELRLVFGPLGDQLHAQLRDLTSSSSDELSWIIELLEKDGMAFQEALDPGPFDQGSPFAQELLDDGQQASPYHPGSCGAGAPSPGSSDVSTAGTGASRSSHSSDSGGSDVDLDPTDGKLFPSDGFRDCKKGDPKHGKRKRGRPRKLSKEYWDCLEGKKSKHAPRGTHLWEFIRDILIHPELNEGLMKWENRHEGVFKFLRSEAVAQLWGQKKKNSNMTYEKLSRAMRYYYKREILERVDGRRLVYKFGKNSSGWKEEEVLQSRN
Summary of the method: as §1

CRX = CRX (Homo sapiens, UniProt O43186 1-299); settings: protein: recombinant; tags: N-terminal GST; dsDNA, one strand shown
Chain of CRX (O43186 whole entry): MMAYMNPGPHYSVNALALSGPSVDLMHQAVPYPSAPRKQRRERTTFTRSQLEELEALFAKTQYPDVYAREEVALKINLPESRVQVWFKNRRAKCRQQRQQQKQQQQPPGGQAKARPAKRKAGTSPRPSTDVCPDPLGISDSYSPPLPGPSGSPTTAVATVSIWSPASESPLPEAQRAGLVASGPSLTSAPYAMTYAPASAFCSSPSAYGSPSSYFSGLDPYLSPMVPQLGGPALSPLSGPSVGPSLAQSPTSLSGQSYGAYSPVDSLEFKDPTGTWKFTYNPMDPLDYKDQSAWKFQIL
Summary of the method: as §1

ETV1 = ETV1 (Homo sapiens, UniProt P50549 1-477); settings: protein: recombinant; tags: N-terminal GST; dsDNA, one strand shown
Chain of ETV1 (P50549 whole entry): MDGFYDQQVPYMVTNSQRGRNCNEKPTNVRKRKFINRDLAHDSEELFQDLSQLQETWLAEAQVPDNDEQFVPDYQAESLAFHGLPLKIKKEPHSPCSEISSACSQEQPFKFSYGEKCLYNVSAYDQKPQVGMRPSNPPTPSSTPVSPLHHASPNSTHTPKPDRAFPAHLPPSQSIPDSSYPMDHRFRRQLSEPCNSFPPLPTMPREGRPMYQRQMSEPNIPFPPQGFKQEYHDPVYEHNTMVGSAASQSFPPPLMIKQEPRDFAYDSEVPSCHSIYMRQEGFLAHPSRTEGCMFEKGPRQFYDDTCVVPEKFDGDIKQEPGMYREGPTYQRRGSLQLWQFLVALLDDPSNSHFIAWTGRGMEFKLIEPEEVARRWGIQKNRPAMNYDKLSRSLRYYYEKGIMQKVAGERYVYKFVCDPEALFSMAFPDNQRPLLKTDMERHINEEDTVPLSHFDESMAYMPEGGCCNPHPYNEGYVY
Summary of the method: as §1

In the case of ATTGCT, the binding signal (FLI1) is reported as 1.24 fold enrichment (6-mer frequency, TF over GST control), the binding signal (ELK1) is reported as 1.19 fold enrichment (6-mer frequency, TF over GST control) and the binding signal (GABPA) is reported as 1.27 fold enrichment (6-mer frequency, TF over GST control). For the same sequence, the binding signal (ERG) was 1.25 fold enrichment (6-mer frequency, TF over GST control), the binding signal (ELF1) was 1.24 fold enrichment (6-mer frequency, TF over GST control) and the binding signal (EHF) was 1.31 fold enrichment (6-mer frequency, TF over GST control). For the same sequence, the binding signal (SPI1) was 1.1 fold enrichment (6-mer frequency, TF over GST control), the binding signal (SPIB) was 1.3 fold enrichment (6-mer frequency, TF over GST control) and the binding signal (ELK3) was 1.22 fold enrichment (6-mer frequency, TF over GST control). For the same sequence, the binding signal (FEV) was 1.22 fold enrichment (6-mer frequency, TF over GST control), the binding signal (ETV5) was 1.16 fold enrichment (6-mer frequency, TF over GST control) and the binding signal (HSF1) was 1.14 fold enrichment (6-mer frequency, TF over GST control). For the same sequence, the binding signal (SPIC) was 1.32 fold enrichment (6-mer frequency, TF over GST control), the binding signal (ELF4) was 1.19 fold enrichment (6-mer frequency, TF over GST control) and the binding signal (ELK4) was 1.16 fold enrichment (6-mer frequency, TF over GST control). For the same sequence, the binding signal (ETV2) was 1.22 fold enrichment (6-mer frequency, TF over GST control), the binding signal (ELF3) was 1.28 fold enrichment (6-mer frequency, TF over GST control) and the binding signal (CRX) was 1.17 fold enrichment (6-mer frequency, TF over GST control). The binding signal (ETV1) was 1.27 fold enrichment (6-mer frequency, TF over GST control).
